Nox1 inhibitor: inhibitors of human NADPH oxidase 1 (Nox1). 0.81% of 16,000 active. inhibition, % at 6.7 µM. Q9Y5S8. HT29 cells, luminol chemiluminescence ROS. AID 1792
PME-1 Maybridge: Maybridge compound blocking human PME-1 | inhibition, % at 9 µM | recombinant PME-1, FP-Rh probe fluorescence polarization | 0.5% of 16,000 active | Q9Y570; in the data active means inhibition above about 30%
Target sequence (Q9Y570 whole entry, looked up): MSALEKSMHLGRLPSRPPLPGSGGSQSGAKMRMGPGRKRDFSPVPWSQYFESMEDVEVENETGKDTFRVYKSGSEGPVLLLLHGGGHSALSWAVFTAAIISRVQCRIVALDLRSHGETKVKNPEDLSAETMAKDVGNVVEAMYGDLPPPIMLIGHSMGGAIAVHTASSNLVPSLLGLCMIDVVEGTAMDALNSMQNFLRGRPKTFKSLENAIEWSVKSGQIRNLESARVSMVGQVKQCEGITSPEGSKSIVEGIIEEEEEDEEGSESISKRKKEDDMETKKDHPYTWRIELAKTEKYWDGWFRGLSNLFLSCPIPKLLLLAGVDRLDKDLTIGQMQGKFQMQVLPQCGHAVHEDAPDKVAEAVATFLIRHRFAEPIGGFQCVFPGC
NOTCH ag: activates NOTCH signaling in reporter cells; NOTCH signaling luciferase reporter cells, luminescence; activation, % at 2.5 µM; 0.4% of 15,000 active; in the data active means activation above about 2.2%
TLR4 MyD88 blk: TLR4-MyD88 interaction inhibition | Cell-based TLR4-MyD88 binding inhibition assay | inhibition, % at 10 µM | 0.06% of 16,000 active; in the data active means inhibition above about 45%
Luminol counter: quenches luminol chemiluminescence in Nox1 counter-screen. HRP/luminol/H2O2 chemiluminescence counterscreen. inhibition, % at 6.7 µM. 0.4% of 16,000 active. AID 1823; further: reference of the scale not given here
OPRK1 antag MB: blocks the human kappa opioid receptor, Maybridge compounds | 0.4% of 16,000 active | AID 652031 | OPRK1 cells, antagonist mode, fluorescence readout | inhibition, % at 9 µM; in the data active means inhibition above about 50%
Each line names hits and unclear results; the compound was inactive in the other large screens. A selection: hits, their analogues and other compounds. The true share with any hit is near 2.3%. Unless noted, no stated cut-off is given here; in the data, active means inhibition above about 75%; inactive means the rest.

Cc1ccc(NCN2C(=O)c3ccc([N+](=O)[O-])cc3C2=O)cc1	Nox1 inhibitor 76.8
Nc1nc(NCc2ccc(-c3cccs3)s2)n[nH]1	none
O=C(Nc1ccc2ccccc2n1)Nc1cccs1	none
O=[N+]([O-])c1ccc(C2=NN(c3ccccc3)C(c3ccco3)C2)cc1 (stereo not given)	TLR4 MyD88 blk 70.4, OPRK1 antag MB 86.6
O=C(NNc1nc(-c2cccs2)cs1)c1ccc(Cl)cc1	none
O=C(NNc1c([N+](=O)[O-])cc(C(F)(F)F)cc1[N+](=O)[O-])c1ccco1	Nox1 inhibitor 89.4
CC(C)(C)c1csc(NNC(=O)c2ccc(Cl)cc2)n1	Nox1 inhibitor 85.3
S=c1nc[nH]c2[nH]ncc12	Luminol counter 80.5
Cc1ccc2c(c1)/C(=c1/sc3nc4ccccc4n3c1=O)C(=O)N2	none
Nc1nc(NCc2ccccn2)n[nH]1	Nox1 inhibitor 89.9
O=[N+]([O-])c1ccc2nc3c(O)c4ccccc4c(O)c3nc2c1	PME-1 Maybridge 37.7
Cc1cc(C)nc(NCN2C(=O)c3ccccc3C2=O)c1	none
Cc1cc(C)c2c(=O)[nH]sc2n1	NOTCH ag 2.8
Nc1c(C(=O)c2ccccc2)sc2nsc(SCCN3CCCC3)c12	OPRK1 antag MB 76.3
O=C1CSc2ccc(C(F)(F)F)cc2N1Cc1c(Cl)cccc1Cl	PME-1 Maybridge 36.6
O=[N+]([O-])c1ccc(-c2csc(COc3ccc(C4SCCS4)cc3)n2)cc1	none
O=C(C1=NNCC1c1ccc2c(c1)OCO2)c1ccc2ccccc2c1 (stereo not given)	none
c1ccc2c(c1)NC(c1ccc3c(c1)OCO3)O2 (stereo not given)	Nox1 inhibitor 79.7
CCC(=O)Nc1cnc(OC)c(C(F)(F)F)c1	none
C=CCn1c(CSc2ccccc2[N+](=O)[O-])n[nH]c1=S	Luminol counter 80.1
Cc1ccc(S(=O)(=O)OCC(O)CN2CCN(c3ccc(C(F)(F)F)cn3)CC2)cc1 (stereo not given)	none
O=[N+]([O-])c1cccc(C2Oc3ccccc3C3CC(c4ccccc4)=NN32)c1 (stereo not given)	none
CN(C)n1cccc1/C=C(\C#N)S(C)(=O)=O	none
O=Nc1c(-c2cccs2)[nH]oc1=O	none
NCCNc1c([N+](=O)[O-])cc(C(F)(F)F)cc1[N+](=O)[O-]	none
C=CCn1c(-c2ccccc2)n[nH]c1=S	Luminol counter 97.4
CC(C)(C)c1ccc(C(=O)O/N=C(\N)c2ccc([N+](=O)[O-])s2)cc1	none
CC1COC(c2cccc([N+](=O)[O-])c2)N1 (stereo not given)	OPRK1 antag MB 56.1
Cc1noc(C)c1C(=O)NNc1cc(Cl)ccc1Cl	none
CS(=O)(=O)/C(C#N)=C/c1cccn1S(=O)(=O)c1ccccc1	PME-1 Maybridge 31.2
CCC(=O)Nc1ccc2c(c1)N(CC)C(C)(C)CC2C (stereo not given)	Nox1 inhibitor 93.4
c1ccc2c(c1)Nc1nc3ccccc3nc1O2	none
CCOC(=O)c1ccc(NC(=S)NC)cc1	NOTCH ag 2.9
O=C1C=CC(=O)N1c1cc(C(F)(F)F)ccc1Cl	none
CCOC(=O)c1ccc(NC(=O)C(=S)NCc2ccccc2)cc1	none
c1ccc2c(c1)Nc1nc3ccccc3nc1N2	Nox1 inhibitor 84.8
CSc1nc(NS(=O)(=O)c2cc(Cl)sc2Cl)nn1C	none
Cc1noc2[nH]cnc(=S)c12	none
Nc1nc(NCc2cccnc2)n[nH]1	Nox1 inhibitor 76.9
Clc1ccc2c(Nc3ccc4c(c3)OCO4)ccnc2c1	OPRK1 antag MB 51.4 (no result: TLR4 MyD88 blk)
CC(=O)N1CCC(c2nc(-c3cccs3)no2)CC1	none
CS(=O)(=NS(=O)(=O)c1ccc(Cl)cc1)c1ccccc1 (stereo not given)	PME-1 Maybridge 41.1
Cc1nnsc1C(=O)NNc1cc(Cl)ccc1Cl	Nox1 inhibitor 76.4
CN(C)/C=C/C(=N)SCc1c(F)cccc1Cl	none
Cc1cc(C(=O)NNc2cc(Cl)ccc2Cl)no1	Nox1 inhibitor 81.0
Cc1ccc(/C=C2\CCCc3ccccc3C2=O)cc1	none
COc1ccc(-c2noc(-c3ccccc3C(=O)O)n2)cc1	none
CN(C)c1ccc(NC(=O)Nc2cccs2)cc1	Nox1 inhibitor 91.6
CC(=O)/C(C)=N/NC(=O)CC#N	none
O=S(=O)(c1ccc(Cl)s1)N1CCN(C(c2ccccc2)c2ccccc2)CC1	NOTCH ag 6.4
O=C(c1cccc(CN2CCN(Cc3ccccc3)CC2)c1)N1CCC(O)CC1	none
